Shown are actives, neighbours in structure and some others; about 5.7% of the full set was active somewhere.
DRD3 antagonist: qHTS of D3 Dopamine Receptor Antagonist: qHTS. D(3) dopamine receptor (Homo sapiens), P35462. D3R cells, DiscoveRx beta-arrestin luminescence, antagonist mode; hits give low values. max response, negative = inhibition, %. actives 2.5% (n = 360,000); in the data active = max response below about -50%; inconclusive = no clear call, values can overlap the other calls; also: % is scaled to controls: 0 for no effect and ±100 for the full control effect
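Cells expressing the human receptor were seeded at 1500 cells/well, incubated overnight at 37 degrees C in 5% CO2, then exposed to library compounds with dopamine controls for 90 minutes at 37 degrees C before luminescent detection.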
ClpP mod: qHTS Assay for Activators of ClpP | ATP-dependent Clp protease proteolytic subunit (Bacillus subtilis (strain 168)), P80244 | purified B. subtilis ClpP, FRET peptide cleavage, 20 min | Potency, µM (doses to about 57.5 µM), for inactives: top-dose activity change, negative = active | actives 1.9% (n = 340,000) | AID 651965, 2013; active = well fitted falling curve with a large enough effect; inconclusive = small, poorly fitted or top-dose-only effect; inactive = no such curve, though single readings can be large or run the other way; also: potency is read from the fitted curve at half-maximal effect; the source files actives as falling curves though it sought activators and does not explain the sign; nearly all actives have a fitted effect of over 65% in size
Target sequence (P80244 whole entry, looked up): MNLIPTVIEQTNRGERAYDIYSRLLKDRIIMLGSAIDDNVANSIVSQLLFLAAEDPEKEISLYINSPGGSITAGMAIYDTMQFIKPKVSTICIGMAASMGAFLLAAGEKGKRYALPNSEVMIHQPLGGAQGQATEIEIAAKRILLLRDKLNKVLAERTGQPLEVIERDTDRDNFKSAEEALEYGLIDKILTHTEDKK
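Purified B. subtilis ClpP, 10 microg/mL final in Tris/HCl pH8 with KCl, BSA, glycerol and Tween-20, cleaved an Abz/nitrotyrosine-quenched decapeptide. Fluorescence (ex 320, em 430) was read at 0 and 20 min at room temperature. Delta was normalized to 5.8 microM ADEP and DMSO/no-enzyme controls.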
GLP-1R agonist: qHTS of GLP-1 Receptor Agonists; Glucagon-like peptide 1 receptor (Homo sapiens), P43220; HEK293 GLP-1R CRE-luciferase, luminescence, 4-6 h; cells express a hypersensitive GLP-1R form; Potency, µM (doses to about 45.6 µM), for the others: top-dose activation, most hits filed as activators; actives 0.007% (n = 380,000); AID 624172, 2012; also: potency is read from the fitted curve at half-maximal effect; % of control where 0% means no effect
Target sequence (P43220 whole entry, looked up): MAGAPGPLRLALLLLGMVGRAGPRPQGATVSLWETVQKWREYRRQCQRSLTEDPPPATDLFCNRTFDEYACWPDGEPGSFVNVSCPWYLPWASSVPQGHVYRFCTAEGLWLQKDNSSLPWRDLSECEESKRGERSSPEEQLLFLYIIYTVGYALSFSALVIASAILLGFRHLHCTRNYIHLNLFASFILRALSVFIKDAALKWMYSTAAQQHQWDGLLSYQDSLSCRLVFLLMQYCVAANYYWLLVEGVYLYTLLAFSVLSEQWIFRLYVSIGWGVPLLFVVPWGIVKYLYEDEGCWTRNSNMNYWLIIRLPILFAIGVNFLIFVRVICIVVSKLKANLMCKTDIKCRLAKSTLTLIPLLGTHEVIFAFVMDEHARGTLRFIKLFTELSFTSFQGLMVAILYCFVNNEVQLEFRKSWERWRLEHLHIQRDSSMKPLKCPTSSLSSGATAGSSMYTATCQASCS
GLP1R inv ag: qHTS of GLP-1 Receptor Inverse Agonists (Inhibition Mode). Glucagon-like peptide 1 receptor (Homo sapiens), P43220. HEK293 GLP-1R CRE-luciferase, luminescence, 24 h; GLP-1R form is constitutively active. Potency, µM (highest dose often 38.3 µM), without a hit: at the top dose activity change, negative = inhibition, hits mostly inhibitors. actives 1.6% (n = 410,000); also: potency is read from the fitted curve at half-maximal effect; % is scaled to controls: 0 for no effect and ±100 for the full control effect; nearly all actives have a fitted effect of over 55% in size
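qHTS in 1536-well format: reporter HEK293 cells expressing constitutive GLP-1R activity in DMEM + 10% Nu serum, 24 hr with compounds at 37 deg C, luminescence read after 12 min with detection reagent.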
GLP1R cytotox: qHTS of GLP-1 Receptor Inverse Agonists: Cytotox Screen. HEK293 cAMP-luciferase reporter cells, luminescence, 24 h. Potency, µM (series often up to 38.3 µM), without a hit: at the highest dose activity change, negative = inhibition, most hits filed as inhibitors. actives 0.13% (n = 410,000). AID 624418, 2012;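 also: loss of luciferase light is scored as toxicity; potency is read from the fitted curve at half-maximal effect; % is scaled to controls: 0 for no effect and ±100 for the full control effect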
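MLSMR compounds, 24 hr on cells at 37 deg C/5% CO2; luminescence after luciferase reagent (12 min RT). Inhibition counted as the undesired cytotoxic outcome.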
D3 ag: qHTS of D3 Dopamine Receptor Agonist: qHTS | D(3) dopamine receptor (Homo sapiens), P35462 | D3R DiscoveRx beta-arrestin cells, luminescence, 90 min | max activation, % | actives 0.58% (n = 410,000) | AID 652048, 2013; in the data active = max activation above about 30%; also: 0% is about no effect
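Agonist-mode cell screen: cells plated at 1500/well and incubated overnight at 37 °C, then exposed to library compounds for 90 min at 37 °C. Detection reagent was added for 30–60 min at room temperature, and luminescence was read.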
The depositor's hits bear a star; ? = inconclusive; / = not tested or not shown; ! = not confirmed by another sample; [ ] = remark or other dose. Unless noted, calls follow the shape of the dose curve; as a rule, active = well fitted curve in the direction sought with a large enough effect; inconclusive = small, poorly fitted or top-dose-only effect, or another doubt; inactive = no such curve, though single readings can be large; an effect the other way counts as inactive or inconclusive.

SMILES	DRD3 antagonist	ClpP mod	GLP-1R agonist	GLP1R inv ag	GLP1R cytotox	D3 ag
COc1cc(/C=N/NS(=O)(=O)c2ccc3ccccc3c2)ccc1OCc1ccc(C(=O)O)cc1	0	/	-9%	2.5µM*	5%	8
COc1ccc2oc(C(=O)OCC(=O)Nc3cc(S(=O)(=O)N4CCOCC4)ccc3C)c(C)c2c1	0	/	13%	1%	7%	-2
CCC1CCCN1Cn1cnc2c([nH]c3ccc(OC)cc32)c1=O (centres undefined)	-73*	18µM*	-8%	13%	-21%	-8
Cc1ccc(OCCC(=O)NCCc2ccc(S(N)(=O)=O)cc2)cc1	11	13µM*	-3%	-2%	-15%	2
COCCN(C(=O)COC(=O)c1ccccc1Nc1ccccc1)c1c(N)n(Cc2ccccc2)c(=O)[nH]c1=O	-23	/	8%	13µM*	-14%	6
C=CC(=O)N1C/C(=C/c2ccc(Cl)cc2)C(=O)/C(=C\c2ccc(Cl)cc2)C1	?	6%	-2%	?	3.2µM*	-14
CC(C)NC(=O)C1(C)CN(S(C)(=O)=O)CC(=O)N1Cc1cccs1 (centres undefined)	3	1%	/	11%	15%	-6
Cc1csc(N=Nc2ccc(N(C)C)cc2)[n+]1[O-]	-102*	2%	-7%	?	4µM*	-20
O=C(CSc1ccc(-c2ccc(F)cc2)nn1)N1CCCCC1	-20	-2%	4%	-5%	-2%	-14
CCCn1c2c(c(O)c(C(=O)NC)c1=O)CCCC2	-8	-21%	?	?	-16%	8
CCc1ccc(OCC(=O)NC(NC(=S)Nc2ccccc2OC)C(Cl)(Cl)Cl)cc1 (centres undefined)	-7	2%	0%	?	-30%	-18
COCCCn1c(C(=O)N2CC(C)OC(C)C2)cc2c(=O)n3cccc(C)c3nc21 (centres undefined)	18	3%	-5%	4%	3%	3
COc1ccc2oc(=Nc3ccc(C(=O)O)cc3)c(C(=O)NCc3ccco3)cc2c1	14	-2%	-2%	1%	20%	1
N#Cc1c(NCCO)nc(NCc2ccccc2)c2c1CCN(Cc1ccccc1)C2	-6	10µM*	10%	?	217%	2
Cc1[nH]c2ccccc2c1C(C#N)(C#N)C1C(=O)c2ccccc2C1=O	-89*	-21%	0%	-29%	?	-20
COc1ccccc1N1CCN(Cc2ccc(O)c3ncccc23)CC1	-105*	-2%	7%	?	?	-87
CC(C)(C)c1ccc(CN(Cc2ccccc2)C(c2ccccn2)c2nnnn2C(C)(C)C)cc1 (centres undefined)	-8	-3%	-11%	3.2µM*	15%	-1
COc1cc(C)ccc1S(=O)(=O)NC(=O)C1(C)CCN1C(=O)COc1ccc(Cl)cc1 (centres undefined)	6	1%	-4%	-18%	3%	7
O=C(NCCc1ccccc1)c1ccc(Cn2c(SCc3cccc(F)c3)nc3cccnc32)cc1	/	5%	/	-14%	-17%	-21
COc1cc(OC)cc(C(=O)Nc2cccc(NC(=O)c3ccccc3)c2)c1	7	/	13%	-23%	-11%	0
COc1ccc2oc(C(=O)OCC(=O)N3CCCCC3C)c(C)c2c1 (centres undefined)	-22	8.9µM*	-1%	?	-5%	-13
COc1cccc(OCC(O)CN2CCc3ccccc3C2)c1 (centres undefined)	-91*	-1%	-5%	?	-5%	-14
CCOC(=O)c1sc(NS(=O)(=O)c2ccccc2Cl)nc1C	-70*	-2%	3%	3%	-1%	-7
CCOc1ccc(NC(=O)c2ccc(NC(=S)NC3CCCCC3)cc2)cc1	-68*	/	-4%	?	-23%	-12
C=C(CC[C@@H](O)C(C)(C)O)[C@H]1CC[C@]2(C)[C@@H]1CCC1[C@@]3(C)CCC(=O)C(C)(C)C3CC[C@]12C (some centres undefined)	19	0%	8%	-6%	-14%	43*
SMILES	DRD3 antagonist	ClpP mod	GLP-1R agonist	GLP1R inv ag	GLP1R cytotox	D3 ag
OCC1OC(n2cnc3c(SCc4ccccc4)ncnc32)C(O)C1O (centres undefined)	-3	-4%	-3%	-6%	-14%	6
COc1ccc(-c2nc3ccc(C)cn3c2NCc2ccc3c(c2)OCO3)cc1	3	?	16%	5%	-21%	0
CC(=O)N(C)c1ccc(NC(=S)Nc2cccc3ccccc23)cc1	?	32µM*	3%	-1%	-16%	-1
COc1ccccc1NS(=O)(=O)c1ccc(C)c(C(=O)NC2CCN(Cc3ccccc3)CC2)c1	?	-1%	-12%	11µM*	-3%	-13
COc1ccc(-c2ccc(C(=O)Nc3cccc(C(F)(F)F)c3)c3occc23)c(C)c1	-20	5%	-1%	4.5µM*	-5%	-14
COc1ccc(SCC(O)Cn2c3ccccc3c3ccccc32)c(OC)c1 (centres undefined)	34	-18%	13%	?	1%	1
CC(C)CC1Nc2ncnc(N3CCN(c4ccccn4)CC3)c2N(Cc2ccc(Br)cc2)C1=O (centres undefined)	-99*!	-12%	-5%	?	5%	-45
Cc1ccc(/C=N/NC(=O)CNC(=O)c2cccs2)cc1	-1	0%	1%	-18%	-20%	-7
COc1ccccc1N1CCN(CCCCCCOc2ccc(F)cc2)CC1	-52*	-1%	-1%	?	?	-5
CC(=O)Oc1ccc(NC(=O)C2CCCCC2)c(C(=O)O)c1	26	28µM*	-5%	-9%	3%	1
N#CCCN(C(=O)CCl)c1cccc(Cl)c1	6	1%	-5%	2.2µM*	-13%	-2
COc1ccc(S(=O)(=O)N2CCN(Cc3cccc(OC)c3OC)CC2)cc1	-8	-1%	7%	-10%	9%	-6
CCOC(=O)C1=C(CN2CCN(c3cc(C)ccc3C)CC2)NC(=O)NC1c1ccc(Cl)cc1 (centres undefined)	/	-1%	/	?	-14%	4
CC(C)(C)C(=O)NNC(=O)c1cc(C(C)(C)C)nn1Cc1ccccc1	-27	-1%	11%	?	6%	0
Cc1ccc(-n2c(SCC(N)=O)nnc2-c2ccc(S(=O)(=O)N3CCCCC3)cc2)c(C)c1	-25	25µM*	3%	0%	-13%	-2
C=CC1=C(C)C2=CC3=NC(=C(CC(=O)[O-])C4=NC(=C(C)C4=C([O-])[O-])C=c4[n-]c(c(C)c4CC)=CC1=N2)C(CCC(=O)[O-])C3C.[Cu+2].[Na+].[Na+].[Na+] (centres undefined)	/	/	/	/	/	-20
CNc1ccc(C=O)cc1I	/	-6%	/	/	/	/

From PubChem
